# Cruzain inh noDet: inhibitors of Trypanosoma cruzi cruzain without detergent | P25779 | purified cruzain, Z-FR-AMC fluorescence, no detergent | Potency, µM, for the others: max response, negative = inhibition, hits mostly inhibitors | 200,000 compounds, 2.3% hits | AID 1476;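 also: plate controls were enzyme without inhibitor for no effect and buffer without enzyme for full effect; nearly all actives have a fitted effect of over 40% in size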
# Target sequence (P25779 123-467 limits assumed): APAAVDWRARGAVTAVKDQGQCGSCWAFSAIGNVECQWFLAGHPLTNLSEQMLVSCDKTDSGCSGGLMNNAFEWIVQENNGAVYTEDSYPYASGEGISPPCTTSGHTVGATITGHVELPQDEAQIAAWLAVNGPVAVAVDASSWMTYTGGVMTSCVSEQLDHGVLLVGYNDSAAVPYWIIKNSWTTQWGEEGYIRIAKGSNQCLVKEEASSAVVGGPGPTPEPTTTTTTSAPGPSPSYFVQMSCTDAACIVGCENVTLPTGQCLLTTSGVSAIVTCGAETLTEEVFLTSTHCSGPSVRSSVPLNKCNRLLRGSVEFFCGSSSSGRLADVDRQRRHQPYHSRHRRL
#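 Purified cruzain at 1.5 nM, pre-incubated 15 min with compound at room temperature in 100 mM sodium acetate pH 5.5, 5 mM DTT, 0.00005% Triton X-100. Reaction started with 2 uM Z-FR-AMC; AMC fluorescence increase over 60 s gives rate.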
# Cruzain inh Det: inhibitors of Trypanosoma cruzi cruzain with detergent | P25779 | purified cruzain, Z-FR-AMC fluorescence, 0.01% Triton | Potency, µM, for the others: max response, negative = inhibition, actives largely listed as inhibitors | 200,000 compounds, 0.43% hits | AID 1478;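 also: plate controls were neutral wells for no effect and buffer without enzyme for full effect; nearly all actives have a fitted effect of over 40% in size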
#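 Read-out: AMC fluorescence (360 nm excitation, 450 nm emission), four reads over 2 min, first-to-third difference used. Conditions: cruzain 1.5 nM, Z-FR-AMC 2 uM, pH 5.5 acetate, 5 mM DTT, 0.01% Triton X-100.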
# * hit, by the source's call; ? = inconclusive. The list is not random: actives were taken first. Their share in the collection is about 2.6%. Calls follow the shape of the dose curve; as a rule, active = well fitted curve in the direction sought with a large enough effect; inconclusive = small, poorly fitted or top-dose-only effect, or another doubt; inactive = no such curve, though single readings can be large; an effect the other way counts as inactive or inconclusive. Potency is read from the fitted curve at half-maximal effect.
SMILES,Cruzain inh noDet,Cruzain inh Det
O=C1c2ccccc2C(Nc2ccc3c(c2)OCO3)N1Cc1ccco1 (stereo unspecified),-29%,-7%
Cc1ccc2c(CC(=O)Nc3ccc(S(=O)(=O)N4CCCCC4)cc3)coc2c1C,25µM*,-9%
COc1ccc([C@H]2[C@H](C(=O)C(C)(C)C)N3N=Cc4ccccc4C3C23C(=O)OC(C)(C)OC3=O)cc1 (stereo partly specified),0%,-2%
COc1ccccc1-c1nnc(-c2ccc(N3CCOCC3)cc2)o1,?,-11%
CCC(=O)N1CCc2cc(S(=O)(=O)NC(C(=O)Nc3cc(OC)cc(OC)c3)C(C)C)ccc21 (stereo unspecified),-4%,-4%
c1cc2c3c(cccc3c1)NC1(CCCCCC1)N2,13µM*,-1%
CCCCOc1ccc(C(=O)Nn2cnnc2)cc1,14%,-1%
O=C1/C(=C\c2ccccc2)CCc2c1[nH]c1ccccc21,?,-1%
Cn1cc(/C=C(\C#N)C(=O)Nc2ncc(Cc3ccc(Cl)cc3)s2)c2ccccc21,7.9µM*,-4%
O=C(COC(=O)[C@H](Cc1ccccc1)NC(=O)c1cccs1)Nc1c(Cl)cccc1Cl,25µM*,16µM*
CCCCn1c(=O)[nH]c(=O)c2c1nc(CN1C(=O)c3ccccc3S1(=O)=O)n2CCC,25µM*,2%
COc1ccc(-c2cc(C(=O)Nc3sc4c(c3C#N)CCCC4)c3ccccc3n2)cc1,7.9µM*,-5%
CC(C)(C)OC(=O)N1CCC(c2c(C(=O)NCCN3CCC(Cc4ccccc4)CC3)cnn2-c2ccc(F)cc2)CC1,4%,-2%
CN1/C(=C\C(=S)NC(=O)c2cccc(Br)c2)C(C)(C)c2ccccc21,?,3.5µM*
Cc1ccc(-n2nnnc2SCC(=O)NC(=O)Nc2ccc3c(c2)OCCO3)cc1,-12%,-3%
Cc1ccc(CS(=O)(=O)Cc2ccc(C(=O)NCc3ccccn3)o2)cc1,3%,1%
CC(=O)c1ccc(NS(=O)(=O)c2ccc3[nH]c4c(c3c2)CCCCCC4)cc1,?,-12%
Cc1ccc(C(=O)Nc2ccc(OCc3ccccc3)cc2)cc1[N+](=O)[O-],13µM*,-2%
CCSCCNC(=O)c1cc(-n2cnnc2)ccc1Cl,10%,4%
CCc1ccc(/C=C2/SC(=S)N(CC(=O)Nc3nc4ccccc4s3)C2=O)cc1,3.2µM*,-8%
CC1CCN(C2=C(NS(=O)(=O)c3ccc(Cl)cc3)C(=O)c3ccccc3C2=O)CC1,-18%,-6%
COc1ccc(NC(=O)Cc2c(SC)c3ccccc3n2Cc2ccccc2)cc1,?,4%
CCSc1nnc(NC(=O)c2cccnc2Cl)s1,4%,-2%
OCCN1CCN(CCCc2c3c(cc4c2CCC4)CCC3)CC1,2%,-1%
CC(=O)C(N=Nc1ccccc1)(Sc1nnc(-c2ccccc2)n1-c1ccccc1)C(=O)Nc1ccccc1 (stereo unspecified),25µM*,-1%
SMILES,Cruzain inh noDet,Cruzain inh Det
Cc1ccc(CNC(=O)c2cc3c(s2)-c2ccc(Cl)cc2SC3)cc1,13µM*,-2%
CCCCNC(=O)C1CCN(c2nc3ccccc3nc2C(F)(F)F)CC1,0%,2%
COC(=O)c1c(NC(=O)C2c3ccccc3Oc3ccccc32)sc(C)c1C,25µM*,0%
O=C1CC(c2ccc(F)cc2)Cc2nc(N3CCc4ccccc43)ncc21 (stereo unspecified),?,-2%
CC1(C)CC(=O)C2=C(C1)N(c1ccccc1)C(N)=C(C#N)C2c1ccsc1 (stereo unspecified),-4%,-5%
CC(=O)Nc1ccc(C2Sc3ccccc3NC3=C2C(=O)c2ccccc23)cc1 (stereo unspecified),-5%,-9%
COc1ccc(S(=O)(=O)Nc2ccc3c(c2)OCO3)cc1,2%,2%
Cc1cc(N=Cc2c(O)n(-c3ccc4c(c3)OCO4)c(=O)c3ccccc23)ccn1,-24%,-9%
O=c1c(Cl)c(N2CCN(c3ccc(F)cc3)CC2)cnn1-c1nc2ccccc2s1,?,3%
O=C(O)c1ccc2c(c1)N(Cc1ccc(F)cc1Cl)C(=O)c1ccccc1S2,?,-1%
CCCCOc1ccc(CNC(=O)NS(=O)(=O)c2ccc(OCC(C)C)cc2)cc1,7.9µM*,7%
N#Cc1nc(Cc2cccc3ccccc23)oc1N1CCOCC1,8%,-3%
Cc1ccccc1Nc1c(-c2cc(Br)ccc2F)nc2ccccn12,-5%,-1%
COc1ccc2c(c1)c(=O)c(S(=O)(=O)c1ccccc1)cn2CC(=O)Nc1ccc(C)c(Cl)c1,20µM*,-5%
O=C1c2[nH]nc(-c3ccccc3O)c2C(c2cccc(O)c2)N1Cc1ccco1 (stereo unspecified),-7%,-8%
Cc1ccc(C)c(N2CCN(C(=O)C3CCCN(S(=O)(=O)c4cccc5nsnc45)C3)CC2)c1 (stereo unspecified),-4%,-1%
Cc1cc(C(=O)Nc2nnc(C3CCCCC3)s2)cs1,?,13%
Cc1cc(C(C)(C)C)oc1C(=O)NCCCNC(=O)c1oc(C(C)(C)C)cc1C,?,-15%
O=C(COC(=O)CNC(=O)c1cccc([N+](=O)[O-])c1)Nc1nc2ccccc2s1,?,-26%
CCN(Cc1ccccc1)Cc1cc(OC)cc(OC)c1,9%,-2%
O=C(N/N=C/c1c[nH]c2ccccc12)c1cccc([N+](=O)[O-])c1,1%,-12%
O=C1CN(C(=O)COc2ccccc2F)c2ccccc2N1,12%,-2%
CN(C)c1ccc(/C=N/N=C2/NC(=O)/C(=C/c3ccc([N+](=O)[O-])cc3)S2)cc1,6.3µM*,-13%
CC(=O)Nc1ccc(S(=O)(=O)Nc2ccc(-c3cn4c(C)csc4n3)cc2)cc1,?,-4%
O=C(Nc1cccc(Cl)c1)Nc1cccc(Cl)c1,2%,-11%
SMILES,Cruzain inh noDet,Cruzain inh Det
CCn1c2ccccc2c2cc(NC(=O)c3ccc(Br)o3)ccc21,107%,13µM*
Cc1onc(-c2ccccc2)c1C(=O)NC(=S)Nc1sc2c(c1C#N)CCC(C)C2 (stereo unspecified),7.9µM*,-6%
O=C(c1ccc(Br)cc1)N1CCN(S(=O)(=O)c2ccccc2)CC1,2%,0%
Cc1ccc(-c2nc3ccccc3o2)cc1NC(=S)NC(=O)/C=C/c1ccco1,?,-2%
CN(C)S(=O)(=O)c1ccc(N2CCCC2)c(C(=O)Nc2nc(-c3ccc(F)c(F)c3)cs2)c1,-12%,-4%
C/C(=N\NC(=O)c1ccc(Cl)c(Cl)c1)c1ccc(Br)s1,25µM*,2%
CCNC(=O)CSc1ncnc2sccc12,-9%,-3%
Cc1ccc(-c2[nH]nc3c2C(c2ccccc2OC(=O)N2CCOCC2)C(C#N)=C(N)O3)cc1 (stereo unspecified),25µM*,2%
COC(=O)C(NC(=O)c1ccccc1)=C(C)C,1%,-2%
Cc1cc(C(=O)COC(=O)CC2Sc3ccccc3NC2=O)c(C)n1-c1ccc2c(c1)OCO2 (stereo unspecified),25µM*,-1%
O=C(Nc1ccc(OC(F)(F)F)cc1)C(Cc1ccccc1)NS(=O)(=O)c1cccc2nsnc12 (stereo unspecified),7%,-4%
O=C(N/N=C/C(Cl)=C/c1ccccc1)c1cnccn1,-17%,-12%
COCCn1nnnc1C(c1cc2c(C)cc(C)cc2[nH]c1=O)N1CCCCCC1 (stereo unspecified),18%,-5%
CCCCCc1nc2ccccc2c(=O)n1N,8%,4%
Cc1ccc(/C=C(\NC(=O)c2ccccc2)C(=O)NC(Cc2ccccc2)C(=O)O)cc1 (stereo unspecified),-1%,-3%
COc1ccc(/C=C/C(=O)Nc2ccc(-c3nnc4n3CCCCC4)cc2)c(OC)c1,-27%,14µM*
CC(=C/c1ccccc1)/C=N/Nc1nc(N2CCCCC2)nc(N2CCCCC2)n1,-10%,-4%
CC1CCN(S(=O)(=O)c2ccc3nc(Nc4cccc(C(F)(F)F)c4)ccc3c2)CC1,?,0%

# Source: PubChem (National Center for Advancing Translational Sciences (NCATS))
